The results in this text go back to PubChem BioAssay.

In assay [1] the test system is Wnt5a (protein binding on small-molecule microarray). Briefly: small molecules binding Wnt5a protein – biophysical, small-molecule microarray, 635/667 nm fluorescence, primary screen (AID 1142).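 Note: fluorescence read at 667 nm with signal to noise per printed feature.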 The conditions noted are these: 635 nm fluorescence, higher = more signal.
The nature of assay [2]: ATP-based viability of Huh7 replicon cells – cell-based, CellTiter-Glo luminescence, basal, 48 h, cytotoxicity control for HCV replication inhibitor project, primary screen (AID 1143).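 Note: Huh7 hepatoma cells carrying a hepatitis C replication reporter with no stimulus; test concentration not given here.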 Conditions: higher = more signal, called active from +8 up or from −8 down.
Assay [3] in a line: Pseudomonas biofilm growth suppression – PAO1 strain, BacTiter-Glo luminescence, LB-PBS, primary screen (AID 1144). Conditions: P. aeruginosa PAO1 biofilm, 12 h, higher = more signal.
A short description of assay [4]: basal CRE-LacZ reporter activity in PC12 – cell-based, unstimulated, primary screen (AID 1145). Conditions: no forskolin, luminescence, 4.5 h, higher = more signal, called active from +8 up or from −8 down.
Assay [5] in a line: forskolin-driven CRE-LacZ activity in PC12 – cell-based, CRE-LacZ reporter, forskolin-stimulated, primary screen (AID 1146).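 Note: PC12 cells with 6xCRE LacZ reporter stimulated by forskolin 10 µM; beta-galactosidase reporter signal reflecting CREB driven transcription.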 Conditions: luminescence, 4.5 h, higher = more signal, called active from +8 up or from −8 down.
The target of assay [6] is Streptavidin (Streptomyces avidinii) (UniProt P22629). In words: compounds binding control protein streptavidin – biophysical, small-molecule microarray, 635/667 nm fluorescence, artefact control for SMM compound annotation, primary screen (AID 1147).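 Note: signal reflects streptavidin binding to arrayed compounds as a control protein.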 Conditions: higher = more signal.
Assay [7] can be described thus: probe aInhba binding on compound microarray – biochemical, small-molecule microarray, 635/667 nm fluorescence, primary screen (AID 1148).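 Note: score merges 667nm spot fluorescence with signal-to-noise for antibody binding to printed compounds.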 Conditions: higher = more signal.
For assay [8], the target named is Torsin-1A (Homo sapiens) (UniProt O14656). Briefly: TOR1A wild-type binding on microarray – cell lysate, small-molecule microarray, lysate, 635/667 nm, primary screen (AID 1149). The conditions noted are these: COS7 hTOR1A-WT lysate, 635 nm fluorescence, higher = more signal.
The target is the same in assay [9]. Briefly: torsin A mutant lysate binding on microarrays – cell lysate, small-molecule microarray, COS7 lysate, 635/667 nm fluorescence, primary screen (AID 1150).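 Note: score pools 667 nm emission and signal to noise measuring lysate protein binding.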 The conditions noted are these: COS7 hTOR1A mutant lysate, 635 nm fluorescence, higher = more signal.
Assay [10] relates to Sonic hedgehog protein (Shh). In words: Sonic hedgehog microarray binding compounds – biochemical, small-molecule microarray, 635/667 nm fluorescence, primary screen (AID 1151).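 Note: Shh protein binding to compounds spotted on small-molecule microarray slides; score combines spot fluorescence intensity with signal-to-noise across triplicate slides.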 Conditions: 635 nm fluorescence, higher = more signal.
The nature of assay [11]: optical density shifts of acrAB sulA E. coli – strain DRC41, OD650, 48 h, E. coli filamentation inducer project, primary screen (AID 1152).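 Note: E. coli MC1000 strain DRC41 lacking acrAB efflux pump and sulA.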 The conditions noted are these: higher = more signal, called active from +8 up or from −8 down.
Assay [12] in a line: probe aLefty1 binding on compound microarray – biochemical, small-molecule microarray, 635/667 nm fluorescence, primary screen (AID 1153).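 Note: score merges spot fluorescence with signal-to-noise ratio from the scanned slide images.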 The conditions noted are these: higher = more signal.
Assay [13] can be described thus: plasmodial surface anion channel blockers, osmotic lysis – cell-based, P. falciparum Indochina, OD700, 1 h, primary screen (AID 1154). Conditions: P. falciparum Indochina infected RBC osmotic lysis, higher = more signal, called active from +8 up or from −8 down.
A short description of assay [14]: plasmodial surface anion channel blockers, osmotic lysis – cell-based, P. falciparum Indochina, OD700, 2 h, primary screen (AID 1155).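 Note: lysis reports solute entry through the parasite surface anion channel PSAC.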 Conditions: P. falciparum Indochina infected erythrocytes, higher = more signal, called active from +8 up or from −8 down.
Assay [15] can be described thus: changes in parasitized red cell lysis, either direction – P. falciparum Indochina, OD700, 3 h, PSAC antagonist project, primary screen (AID 1156). The conditions noted are these: P. falciparum-infected erythrocytes, osmotic lysis, higher = more signal, called active from +8 up or from −8 down.
Assay [16] is described as follows: plasmodial surface anion channel blockers, osmotic lysis – cell-based, P. falciparum Indochina, OD700, 18 h, primary screen (AID 1157). Conditions: P. falciparum Indochina infected erythrocytes, osmotic lysis OD700, 18 h; higher = more signal, called active from +8 up or from −8 down.
A short description of assay [17]: S6 kinase pathway phospho-S6 level changes – cell-based, A549, cytoblot, luminescence, serum-stimulated, primary screen (AID 1158).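 Note: serum-stimulated A549 lung adenocarcinoma cells; signal is phosphorylated S6 detected by cytoblot immunostaining with HRP secondary.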 Conditions: 5 h, higher = more signal.
The target in assay [18] is NADPH oxidase 2 (Homo sapiens) (UniProt P04839). In words: compounds shifting NOX2 Amplex Red fluorescence – cell-based, HEK293-NOX2, PMA-stimulated, NOX inhibitor project, primary screen (AID 1159). Note: test concentration not given here. The conditions noted are these: 45 min, higher = more signal, called active from +8 up or from −8 down.
For assay [19], the target named is NADPH oxidase 4 (Homo sapiens) (UniProt Q9NPH5). Briefly: compounds shifting NOX4 Amplex Red fluorescence – cell-based, HEK293-NOX4, tetracycline-induced, NOX inhibitor project, primary screen (AID 1160). The conditions noted are these: HEK293-NOX4, Amplex Red H2O2 fluorescence, 45 min; higher = more signal, called active from +8 up or from −8 down.
Assay [20] concerns the target NADPH oxidase 5 (Homo sapiens) (UniProt Q96PH1). Briefly: compounds shifting NOX5 Amplex Red fluorescence – cell-based, HEK293-NOX5, NOX inhibitor project, primary screen (AID 1161). Conditions: HEK293-NOX5, ionomycin, 45 min, higher = more signal.

The source made the active and inactive calls. Unless noted, the rule behind the calls is not given here.

Sequence of NADPH oxidase 2 (Homo sapiens) (P04839 whole entry, looked up): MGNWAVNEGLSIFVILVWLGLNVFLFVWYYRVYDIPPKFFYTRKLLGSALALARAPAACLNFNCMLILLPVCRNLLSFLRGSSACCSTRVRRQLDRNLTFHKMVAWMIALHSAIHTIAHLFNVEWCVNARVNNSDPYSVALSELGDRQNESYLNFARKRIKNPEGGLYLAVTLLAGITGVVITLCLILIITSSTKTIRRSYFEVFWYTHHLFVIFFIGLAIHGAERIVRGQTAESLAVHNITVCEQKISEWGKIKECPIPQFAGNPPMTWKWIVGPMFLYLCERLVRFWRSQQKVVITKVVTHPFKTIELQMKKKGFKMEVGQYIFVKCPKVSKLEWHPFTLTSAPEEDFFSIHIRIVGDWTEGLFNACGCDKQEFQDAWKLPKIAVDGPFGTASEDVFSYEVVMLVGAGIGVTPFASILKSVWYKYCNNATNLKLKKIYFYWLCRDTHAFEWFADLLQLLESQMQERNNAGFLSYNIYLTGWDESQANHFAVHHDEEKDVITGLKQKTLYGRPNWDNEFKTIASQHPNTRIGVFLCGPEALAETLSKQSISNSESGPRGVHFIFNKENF
Sequence of Streptavidin (Streptomyces avidinii) (P22629 whole entry, looked up): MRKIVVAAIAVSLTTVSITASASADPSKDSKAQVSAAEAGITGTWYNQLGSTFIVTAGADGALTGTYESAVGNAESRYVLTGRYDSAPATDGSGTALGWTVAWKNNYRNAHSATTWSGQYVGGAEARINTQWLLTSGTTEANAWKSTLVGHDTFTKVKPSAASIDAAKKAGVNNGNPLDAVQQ
Sequence of Torsin-1A (Homo sapiens) (O14656 whole entry, looked up): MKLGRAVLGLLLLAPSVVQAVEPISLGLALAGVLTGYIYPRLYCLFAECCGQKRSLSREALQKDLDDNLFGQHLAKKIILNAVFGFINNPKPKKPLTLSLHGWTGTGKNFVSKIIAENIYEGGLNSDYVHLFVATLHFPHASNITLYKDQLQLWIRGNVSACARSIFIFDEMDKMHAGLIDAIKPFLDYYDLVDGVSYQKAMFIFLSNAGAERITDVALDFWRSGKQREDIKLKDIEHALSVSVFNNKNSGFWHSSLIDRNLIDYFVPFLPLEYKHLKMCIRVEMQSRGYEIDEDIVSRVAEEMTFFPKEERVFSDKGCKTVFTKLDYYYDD
Sequence of NADPH oxidase 4 (Homo sapiens) (Q9NPH5 whole entry, looked up): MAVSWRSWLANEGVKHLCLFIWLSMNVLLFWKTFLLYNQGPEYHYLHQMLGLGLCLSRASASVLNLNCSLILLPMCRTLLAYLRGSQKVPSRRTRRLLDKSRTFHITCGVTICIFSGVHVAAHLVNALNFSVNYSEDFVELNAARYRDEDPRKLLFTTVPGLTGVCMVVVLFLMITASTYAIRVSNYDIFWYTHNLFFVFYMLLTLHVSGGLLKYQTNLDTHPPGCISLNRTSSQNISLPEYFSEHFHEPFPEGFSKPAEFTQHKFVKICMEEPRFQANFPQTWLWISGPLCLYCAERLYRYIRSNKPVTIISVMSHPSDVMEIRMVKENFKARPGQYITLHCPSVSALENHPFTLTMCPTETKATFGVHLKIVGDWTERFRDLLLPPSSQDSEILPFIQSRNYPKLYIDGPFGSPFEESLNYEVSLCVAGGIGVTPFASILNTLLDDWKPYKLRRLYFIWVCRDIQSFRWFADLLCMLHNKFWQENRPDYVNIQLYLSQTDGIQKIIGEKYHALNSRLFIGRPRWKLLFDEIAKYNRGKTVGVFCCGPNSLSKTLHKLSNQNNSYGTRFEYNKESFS
Sequence of NADPH oxidase 5 (Homo sapiens) (Q96PH1 whole entry, looked up): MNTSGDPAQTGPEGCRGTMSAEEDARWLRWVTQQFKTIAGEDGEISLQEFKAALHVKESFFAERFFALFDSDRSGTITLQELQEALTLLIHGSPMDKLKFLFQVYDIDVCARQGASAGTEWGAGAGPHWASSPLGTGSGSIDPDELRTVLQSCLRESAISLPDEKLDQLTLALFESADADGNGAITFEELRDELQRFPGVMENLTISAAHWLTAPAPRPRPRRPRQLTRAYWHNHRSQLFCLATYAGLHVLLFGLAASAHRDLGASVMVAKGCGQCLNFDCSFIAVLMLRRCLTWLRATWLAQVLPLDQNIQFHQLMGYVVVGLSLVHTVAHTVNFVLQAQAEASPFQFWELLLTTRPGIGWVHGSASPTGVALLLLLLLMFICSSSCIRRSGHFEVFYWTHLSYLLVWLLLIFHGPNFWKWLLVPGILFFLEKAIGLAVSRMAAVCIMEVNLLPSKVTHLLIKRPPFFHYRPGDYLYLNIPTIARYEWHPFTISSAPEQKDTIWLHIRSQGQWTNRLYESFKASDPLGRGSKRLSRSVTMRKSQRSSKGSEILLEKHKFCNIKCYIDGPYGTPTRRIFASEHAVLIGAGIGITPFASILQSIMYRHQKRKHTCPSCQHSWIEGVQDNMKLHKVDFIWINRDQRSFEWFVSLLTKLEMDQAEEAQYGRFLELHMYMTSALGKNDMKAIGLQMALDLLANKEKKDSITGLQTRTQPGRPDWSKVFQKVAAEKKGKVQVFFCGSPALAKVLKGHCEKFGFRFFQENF

On to `O=C(N1CCOCC1)[C@@]1(CCS(=O)(=O)c2ccccc2)COC(c2ccc(OCCCO)cc2)=N1`, for which the composite z-score was -0.102 in assay [1]; -0.411 in assay [6]; -0.374 in assay [7]; 0.385 in the assay with Torsin-1A (Homo sapiens) [8]; 0.65 with Torsin-1A (Homo sapiens) [9]; -0.784 in assay [10]. For the same compound, the composite z-score in [12] was -0.356. Moreover, the z-score in assay [2] was -0.963 (inactive); in [3], 0.585 (inactive); in assay [4], 0.148 (inactive); in [5], 1.58 (inactive); in assay [11], 1.04 (inactive); in [13] it was 23.8 (active). The z-score is 9.6 (active) in assay [14]; 1.75 (inactive) in assay [15]; 1.3 (inactive) in assay [16]; -0.713 in assay [17]; -1.79 (inactive) in assay [18]; 0.44 (inactive) in assay [19]. In assay [20], the z-score was -0.597.
In the case of `C=CCC(OC(C)=O)[C@@H]1[C@@H](N(Cc2ccc(-c3ccccc3)cc2)C(=O)c2cccc3ccccc23)c2cc(OCCCO)ccc2N1C(=O)c1ccc2ccccc2n1` (stereo not given in full), the composite z-score was 0.0553 in [1]; 0.306 in assay [6]; 0.237 in assay [7]; 0.258 with Torsin-1A (Homo sapiens) [8]; 0.0374 in the assay with Torsin-1A (Homo sapiens) [9]; 0.0754 in assay [10]. This compound also had a composite z-score in assay [12] of 0.123. The z-score in assay [2] is -1.48 (inactive); in [3] it was 0.321 (inactive); in assay [4], 1.76 (inactive); in [5] it was -0.505 (inactive); in assay [11] it was 0.214 (inactive); in assay [13], 1.01 (inactive). For the same compound, the z-score is 0.569 (inactive) in [14]; -0.745 (inactive) in assay [15]; 0.357 (inactive) in assay [16]; 0.332 in assay [17]; 0.772 (inactive) in assay [18]; -0.294 (inactive) in [19]. The z-score in assay [20] is -3.7.
As for `COCCOC(=O)N1C(=O)[C@@]2(c3cc(C#CCC(C(=O)OC)C(=O)OC)ccc31)[C@H](c1ccc(OCCO)cc1)N1[C@H](c3ccccc3)[C@H](c3ccccc3)OC(=O)[C@H]1[C@@H]2C(N)=O`, the composite z-score in [1] turned out to be 0.0271; in assay [6] it was 0.576; in assay [7] it was 0.13; with Torsin-1A (Homo sapiens) [8] it was 0.337; with Torsin-1A (Homo sapiens) [9], 1.01; in assay [10] it was 0.989. The compound also had a composite z-score in [12] of -0.147. Besides, the z-score was -1.29 (inactive) in assay [2]; 0.719 (inactive) in assay [3]; 0.892 (inactive) in assay [4]; 1.64 (inactive) in [5]; -0.361 (inactive) in [11]; 5.25 (inactive) in [13]. Besides, the z-score is 1.58 (inactive) in assay [14]; 0.478 (inactive) in assay [15]; 0.59 (inactive) in [16]; 0.702 in assay [17]; 2.17 (inactive) in [18]; 0.988 (inactive) in assay [19]. Besides, the z-score in assay [20] was determined as 0.717.
As for `COc1ccc(C(=O)Nc2ccc(CN3C(=O)[C@@]4(O[C@@H](CC(=O)N5Cc6ccccc6C[C@H]5CO)[C@H]([Si](C)(C)c5ccc(OC)cc5)[C@H]4C)c4ccccc43)cc2)cc1`, the composite z-score was 0.206 in assay [1]; -0.145 in assay [6]; -0.154 in [7]; 1.31 with Torsin-1A (Homo sapiens) [8]; 0.002 in the assay with Torsin-1A (Homo sapiens) [9]; 1.62 in assay [10]. The composite z-score in [12] amounted to 0.176. For the same compound, the z-score in assay [2] is -3.32 (inactive); in assay [3], 0.127 (inactive); in assay [4] it was 0.381 (inactive); in assay [5], 0.281 (inactive); in [11], 0.0225 (inactive); in [13] it was 4.72 (inactive). Besides, the z-score in assay [14] is 1.4 (inactive); in [15] it was 0.655 (inactive); in assay [16] it was 0.868 (inactive); in assay [17] it was 0.0933; in assay [18], 0.105 (inactive); in assay [19] it was 0.417 (inactive). Further, the z-score in assay [20] was -0.886.
